Measurements published in ChEMBL document CHEMBL3988442, “University of Dundee, Small-Polar-MMV Screening Library” (2021).
The whole screen tested about 48,000 compounds, of which about 13,000 (27%) showed an effect of 50% or more. This is one part of the list.

The molecules below were run on Wolbachia pipientis (assay: Anti-Wolbachia Cell-Based Screen). Settings: 5 µM.
Format: functional
Set-up: scale not given: in the data most compounds retested in dose-response had high values

| Compound | Percent Effect [%] |
| --- | --- |
| O=C(NC1CCC1)[C@@H]1CCO[C@@H]2CCN(CCc3ccccc3)C[C@H]21.O=C(O)C(F)(F)F | 10.39 |
| CCN(CC)CCn1cc(NC(=O)CNc2ccccc2OC)cn1 | 1.772 |
| Cc1cc(C)n(CC2CN(Cc3nnsc3Cl)CCO2)n1 (stereo not given) | 2.291 |
| CNC(=O)c1ccc(CN2CCC(N(C)Cc3noc(C)n3)C2)cc1 (stereo not given) | 12.29 |
| COCc1ncc(CN2CC[C@@](C)(O)[C@@H](Cc3ccccc3)C2)cn1 | -1.853 |
| COc1ccc(C(=O)Cn2cnnc2[S+](C)[O-])cc1Cl (stereo not given) | -30.86 |
| O=C(C1CCCOC1)N1CCN(CC(F)(F)F)c2ccccc21 (stereo not given) | 120.4 |
| CN(C)C(=O)CN1C[C@H]2CCN(C(=O)c3ccncc3)CC[C@H]2S1(=O)=O | 6.618 |
| CS(=O)(=O)N1CCOC2(CCN(c3ncccn3)CC2)c2ccccc21 | -2.489 |
| Cc1nc(O)cc(CCNc2nc(N(C)C)nc(C)c2C)n1 | 19.28 |
| O=C(c1cc(C2CC2)[nH]n1)N1CCCN(c2nccs2)CC1 | -25.45 |
| COCC(=O)N1CCC2(CCCN(Cc3cnn(C)c3)C2)C1 (stereo not given) | 0.82 |
| CC(=O)N1CC2(CCN(C(=O)c3cccc4[nH]ccc34)CC2)C1 | -2.889 |
| CCOc1ncnc2c1CCN(C(=O)c1cnccn1)CC2 | 5.086 |
| Cc1ccc(CN2C[C@@H](N(C)C)[C@H]3OCCC[C@H]32)o1.O=C(O)C(F)(F)F.O=C(O)C(F)(F)F | -10.94 |
| O=C1CN(C(=O)C2CCOC2)CCN1Cc1ccc(Cl)cc1 (stereo not given) | -11.12 |
| CCN(Cc1c(F)cccc1F)C(=O)c1ccncc1O | -5.979 |
| Cl.Cl.O=C(NCc1cncc2c1CCN(C1CCOCC1)C2)c1ccno1 | 114.6 |
| O=C(c1c2c(NCC3CC3)ncnc2n2ccccc12)N1CCCC1 | 17.48 |
| COc1cccc(-c2noc(C3CCN(Cc4ccc(C)cc4)C3)n2)c1.Cl (stereo not given) | 91 |
| Cc1cc(CN2CCN(CC(O)c3ccccc3)CC2)no1 (stereo not given) | -10.98 |
| CN1CCN(C(=O)c2cnn(-c3ccccc3Cl)c2)CC1 | 84.01 |

| Compound | Percent Effect [%] |
| --- | --- |
| COc1ccc(NC(=O)N2CCC3(CC2)NC(=O)CC3C(=O)O)c(C)c1 (stereo not given) | 2.707 |
| CC(C)c1ccc(O)c(C(=O)NCc2cc[nH]n2)c1 | -15.09 |
| CC(C)NC(=O)N[C@H]1C[C@@H](c2nc(-c3ccc(F)cc3)no2)N(C)C1 | -4.692 |
| Cc1cc(C)n(C2CCCN(C(=O)c3cccc4[nH]ncc34)C2)n1 (stereo not given) | 4.56 |
| COc1cccc2c1CCN(C(=O)NCCc1nccn1C)C2 | 2.215 |
| COc1nccnc1-c1cccc(-c2ccn(CC3COCCO3)n2)c1 (stereo not given) | -15.38 |
| COc1cccc(Cl)c1C(C(=O)O)N(C)Cc1nnc(C)o1 (stereo not given) | 7.233 |
| CCOC(=O)N1CCN(c2nc(NCCO)c3ccccc3n2)CC1 | -13.13 |
| CCn1cnnc1C1CCN(C(=O)c2cccc(OC)c2OC)CC1 | 96.27 |
| Cc1cc(N2CCN(C(=O)c3cc(Cl)c[nH]3)CC2)nc(C)n1 | -11.81 |
| Cc1occc1C(=O)NCC(O)c1ccc(Cl)s1 (stereo not given) | -1.514 |
| Cc1cnn(CC2CCCN2CC(=O)NCc2ccccn2)c1 (stereo not given) | 118.9 |
| O=C(Nc1ccccc1)N1CCn2c(nnc2C2CCCN2)C1 (stereo not given) | 106.2 |
| CCCNc1ncc(CN2CCN(C)C(=O)C2C)cn1 (stereo not given) | -4.636 |
| O=C(c1cnc(NCCC2CCCO2)c(Cl)c1)N1CCCCC1 (stereo not given) | -6.452 |
| CC(C)S(=O)(=O)N1C[C@@H](O)[C@H](N(C)Cc2ccc(F)cc2)C1 | 92.86 |
| Cn1nc(CNC(=O)CN2C(=O)CCC2=O)cc1C1CC1 | -2.201 |
| Brc1ccc2[nH]c3c(c2c1)CCCC3c1nn[nH]n1 (stereo not given) | 153.1 |
| Cc1nnc2n1CCN(CCS(=O)(=O)c1ccccc1)C2 | 0.264 |
| CNc1ncc(CN(C)C(=O)c2cccc(CC3CCNCC3)c2)cn1 | 3.587 |
| COc1ccc(CN[C@H]2CC[C@@]3(CCC(=O)N3)CC2)cc1.O=C(O)C(F)(F)F | 13.86 |
| CCc1nc(C)sc1CN1CC[C@@](O)(C2CCOCC2)[C@H](C)C1 | 107.2 |

| Compound | Percent Effect [%] |
| --- | --- |
| Cc1noc(C)c1S(=O)(=O)NCC(C)(O)c1ccc2c(c1)OCO2 (stereo not given) | 22.76 |
| Cc1nc2ccccc2nc1CN(C)CC1CCCN1c1cccnn1 (stereo not given) | 5.031 |
| Cc1c[nH]nc1C1CCN(C(=O)C2CCC2)CC1 | 187.6 |
| Cc1ccc2nc(C(=O)N3CCC(CCn4cccn4)CC3)cn2c1 | -8.837 |
| CC(C)Cc1ncc(CNc2cnccc2CO)s1 | 2.618 |
| CN1CCN(C)C2(CCN(Cc3ccc(C4CCCO4)s3)CC2)C1 (stereo not given) | -8.087 |
| CC(C)CCC1=NC2(CCN(C(=O)N3CCN(C)CC3)CC2)C(=O)N1 | 15.84 |
| Cc1nc[nH]c1C(=O)N1CCCC2(CN(C)C(=O)O2)C1 (stereo not given) | -29.59 |
| COCCN1CCC(NC(=O)C/C=C/c2ccc(C(C)C)cc2)CC1 | -16.81 |
| CC(=O)N1CCCC(c2nc(N(C)C)ncc2-c2ccccc2)C1 (stereo not given) | 94.88 |
| c1ccc(CCN2CCCC2c2ccnc(Nc3ncccn3)n2)cc1 (stereo not given) | 212.6 |
| CC(C)CNC(=O)c1nc2c(s1)CCN(C(=O)c1cccnc1)CC2 | -3.468 |
| COC(=O)c1ccccc1NC(=O)c1nc2ccccc2n(C)c1=O | 2.974 |
| Cc1nc[nH]c1CN1C[C@@H]2CC[C@H](C1)N(C(=O)CCc1cnn(C)c1)C2 | -6.684 |
| COc1ccc2c(ccn2CC(=O)N2CCCC2c2cnn(C)c2)c1 (stereo not given) | 0.9225 |
| Cc1ccc(S(=O)(=O)N2CCC(Oc3ccccn3)CC2)c(C)c1 | 1.938 |
| CC(=O)N1CCC(CSCc2ccco2)CC1 | -2.113 |
| Cc1ncoc1C(=O)N1CC[C@@H](O)[C@@H](O)[C@H](N2CCC(F)(F)CC2)C1 | 142 |
| CS(=O)(=O)N1CCO[C@@H]2CN(Cc3ccc(F)cc3)CC[C@@H]2C1.O=C(O)C(F)(F)F | -0.3298 |
| Cc1ccc(NC(=O)N2CCOC(C(N)=O)C2)cc1C(F)(F)F (stereo not given) | 103.5 |
| O=C(O)c1cnc(OCC2CC2)c(Cl)c1 | -32.81 |
| Cc1nn2cccnc2c1C(=O)NCc1ccccc1OCC1CC1 | 6.014 |

| Compound | Percent Effect [%] |
| --- | --- |
| COc1ccc(/C=C/CN2CCN(c3ncccc3C(N)=O)CC2)cc1 | -5.557 |
| C1CC(CN2C[C@H]3CC[C@@H]2CN(Cc2nnc(C4CC4)o2)C3)C1 | 1.497 |
| CCc1ccc(S(=O)(=O)N2CC[C@@](O)(CCOC)[C@H](C)C2)cc1 | -34.1 |
| CC(C)c1nc2cc(NC(=O)Cn3ccccc3=O)ccc2o1 | 6.336 |
| O=C(N[C@H]1CC[C@H](O)CC1)c1ccc2nc(-c3ccc(F)cc3)cn2c1 | -4.798 |
| c1cn(CCn2cnnc2)c(-c2cc3n(n2)CCCNC3)n1 | -4.741 |
| CN(C)[C@H]1COC[C@@H]2CN(Cc3ccc4c(c3)OCO4)C[C@@H]21.O=C(O)C(F)(F)F.O=C(O)C(F)(F)F | -0.2221 |
| CC1(Cc2ccc(F)cc2)Cc2cc(C(=O)NCCO)ccc2O1 (stereo not given) | 96.1 |
| CN(C)c1ccc(C(=O)N2CCCC2c2ccc(Cl)cc2)cc1 (stereo not given) | 5.929 |
| CSc1nccc(NCC2CNCCOC2)n1 (stereo not given) | 0.1221 |
| CN(Cc1nccs1)C1CCN(c2cccc(-c3cscn3)c2)CC1 | -5.707 |
| CCc1noc(CNc2ccc(CC(=O)N3CCSCC3)cc2)n1 | 21.21 |
| CN1CCCc2cc(CNC(=O)c3ccncc3)ccc21 | 7.884 |
| Cn1ccnc1CN1CCOC(C)(C(=O)N2CCOCC2)C1 (stereo not given) | 108.3 |
| C[C@@H]1CN(C2(C(=O)N(C)C)Cc3ccccc3C2)C[C@H](C)O1 | 1.411 |
| Cc1nc(C)c2c(n1)CCN(Cc1nccn1C)CC2.O=C(O)C(F)(F)F | 102.7 |
| CCN1Cc2cc(F)ccc2N(C(=O)C2CCC2)CCC1=O | 113.5 |
| COC(=O)[C@@H]1CN(S(=O)(=O)c2ccccc2)CCN1S(C)(=O)=O | -4.195 |
| CC[C@@H](C)[C@@H](N)C(=O)Nc1cccc(-c2cnc(N)nc2)c1 | 118.7 |
| Cc1noc(NC(=O)c2ccc(Br)s2)n1 | 1.553 |
| CCCn1ccc(C(=O)N2CCOC(c3nc(-c4cccs4)no3)C2)n1 (stereo not given) | 4.055 |
| COc1cccc(OC)c1C(=O)N1CC(=O)N(C2CCC2)CC(O)C1 (stereo not given) | 125.2 |

| Compound | Percent Effect [%] |
| --- | --- |
| CCc1c(C(=O)N2CC(C)OC(C)(C)C2)cnn1-c1ccccn1 (stereo not given) | -9.37 |
| Cc1cc(NCCS(C)(=O)=O)n2nc(C)cc2n1 | -11.18 |
| Cc1oc(C(=O)O)cc1S(=O)(=O)Nc1ccc(Cl)cc1F | 103.2 |
| Cn1cc(CN2C[C@@H]3CN(Cc4ccoc4)CCO[C@@H]3C2)cn1.O=C(O)C(F)(F)F.O=C(O)C(F)(F)F | 1.152 |
| c1cc(NCc2cscn2)cc(OCCN2CCCCC2)c1 | 8.828 |
| CC(Nc1ncnc2sccc12)c1cnn(C)c1 (stereo not given) | -17.23 |
| CCN1CCN(Cc2ccnc(-c3cccnc3)n2)CC1.O=C(O)CC(O)(CC(=O)O)C(=O)O | -7.954 |
| CC(Cn1cccn1)NCc1csc(-c2ccc3c(c2)OCO3)n1 (stereo not given) | -1.421 |
| COCC1CC2(CCN(C(=O)c3cncc(C)c3)CC2)CO1.O=C(O)C(F)(F)F (stereo not given) | 8.897 |
| O=C(Cc1ccc2c(c1)OCO2)N1CCN(c2ccccc2Cl)C(=O)C1 | 2.346 |
| Cc1cc(N2CCN(Cc3ccccc3)CC(O)C2)cc(C)n1 (stereo not given) | -18.63 |
| Cc1nc(C)c(C(=O)N2CCc3nc4c(C)csc4c(=O)n3CC2)s1.Cl | 93.57 |
| COCCn1c2c(ccc1=O)CC(N)CC2 (stereo not given) | -4.933 |
| Cc1cc(N2CCC(c3nccn3Cc3cscn3)CC2)ccn1 | -23.28 |
| Cc1c(NC(=O)c2noc3c2CCCC3)cnn1C | 77.55 |
| CCOCCOC(C)C(=O)Nc1ccc2c(ccn2CC)c1 (stereo not given) | -1.618 |
| O=C(Nc1ccc(N2CCOCC2)nc1)N1CCc2sccc2C1 | -5.037 |
| O=C(NCC1CC1)c1cnc(-c2ccccc2)nc1 | -4.836 |
| O=C(c1ccccc1)N1CCCC(Nc2ccc(F)cc2)C1 (stereo not given) | -11.95 |
| CCN(CCc1nccs1)C(=O)c1sccc1C | -15.07 |
| C[C@@H]1CN(C2(C(=O)N3CCNCC3)Cc3ccccc3C2)C[C@H](C)O1 | 0.2637 |
| CCN1CCCC1CNC(=O)CCc1cccs1 (stereo not given) | -0.4602 |
